# From PubChem BioAssay (NCATS)
# Unmarked numbers belong to inactive results. Inconclusive results are not listed. Activity calls are given as the source filed them. Calls follow the shape of the dose curve; as a rule, active = well fitted curve in the direction sought with a large enough effect; inconclusive = small, poorly fitted or top-dose-only effect, or another doubt; inactive = no such curve, though single readings can be large; an effect the other way counts as inactive or inconclusive.
# Assay: qHTS assay for measurement of the activity of small molecule inhibitors on Zika virus induced Caspase-3 activity in human iPSC derived neural progenitor cells (hNPCs) (AID 1224857); also: % of control where 0% means no effect; nearly all actives have a fitted effect of over 65% in size
# Details: hNPCs ZIKV-induced caspase-3/7, Caspase-Glo luminescence, 6 h; series mostly up to 45.7 µM; activity change, negative = inhibition: at the top concentration
# Summary of the method: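 hNPCs seeded 350 cells/well, cultured 16–20 h; compounds added 1 h before ZIKV (2 FFU/cell), 37 C 6 h. Caspase-Glo 3/7 luminescence after 30 min RT; % inhibition from induction scaled to uninfected (0%) and infected (100%) wells.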
row,SMILES,Potency
1,NCC1(CC(=O)O)CCCCC1,inactive
2,CCCC(C)(COC(N)=O)COC(=O)NC(C)C (configuration not stated),inactive
3,CN(C)[C@@H]1C(=O)C(C(N)=O)=C(O)[C@@]2(O)C(=O)C3=C(O)c4c(O)cccc4[C@@](C)(O)[C@H]3C[C@@H]12,inactive

# Assay: qHTS assay for measurement of the activity of small molecule inhibitors on Zika virus induced Caspase-3 activity in human astrocytoma cells (AID 1224859);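 also: plate controls were ZIKV-infected untreated cells for no effect and uninfected cells for full effect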
# Details: SNB-19 ZIKV-induced caspase-3/7, luminescence, 6 h; series mostly up to 45.7 µM; activity change, negative = inhibition: at the top concentration
# Summary of the method: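 Luminescence read-out (Caspase-Glo 3/7, 30 min RT) of caspase activity in SNB-19 cells infected 6 h with ZIKV, 2 FFU/cell, after 1 h compound pretreatment; % inhibition from induction normalised to uninfected (0%) and infected (100%) wells.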
SMILES,"activity change, negative = inhibition",outcome
C[C@@H]1[C@@H](C(=O)C[C@H]2O[C@@H]3O[C@]4(C)CC[C@@H]5[C@H](C)CC[C@@H]([C@H]2C)[C@@]35OO4)O[C@@H]2O[C@]3(C)CC[C@H]4[C@H](C)CC[C@@H]1[C@@]24OO3,-1.28%,–
CC(C)CC(N(C)C)C1(c2ccc(Cl)cc2)CCC1 (configuration not stated),–,inactive
Cn1c(CCCC(=O)O)nc2cc(N(CCCl)CCCl)ccc21,–,inactive
C=C1C[C@@H]2[C@H](CC[C@]3(C)C(=O)CC[C@@H]23)[C@@]2(C)C=CC(=O)C=C12,16.5%,–
CN1CCN(C(=O)O[C@H]2c3nccnc3C(=O)N2c2ccc(Cl)cn2)CC1,–,inactive
C[C@@H]1[C@@H](CC(C[C@H]2O[C@@H]3O[C@]4(C)CC[C@@H]5[C@H](C)CC[C@@H]([C@H]2C)[C@@]35OO4)C[S+](=O)([O-])c2ccc(COC(=O)N(C)C)cc2)O[C@@H]2O[C@]3(C)CC[C@H]4[C@H](C)CC[C@@H]1[C@@]24OO3 (some centres not stated),-5.73%,–
Cc1sc2c(c1C)C(c1ccc(Cl)cc1)=N[C@@H](CC(=O)OC(C)(C)C)c1nnc(C)n1-2,6.39%,–
CCC(C(N)=O)N1CCCC1=O (configuration not stated),2.59%,–
CN(C)CCN(C)CCc1ccc(Cl)c(Cl)c1,-6.08%,–
CO[C@]12CC[C@@]3(C[C@@H]1[C@](C)(O)C(C)(C)C)[C@@H]1Cc4ccc(O)c5c4[C@@]3(CCN1CC1CC1)[C@H]2O5,414% [at 92.8 µM],–
CCN(C(C)=O)c1cccc(-c2ccnc3c(C#N)cnn23)c1,-1.97%,–
O=c1[nH]c2ccccc2n1C1CCN(CCCC(c2ccc(F)cc2)c2ccc(F)cc2)CC1,–,inactive
NCC1(CC(=O)O)CCCCC1,–,inactive
CCCC(C)(COC(N)=O)COC(=O)NC(C)C (configuration not stated),–,inactive
CN(C)[C@@H]1C(=O)C(C(N)=O)=C(O)[C@@]2(O)C(=O)C3=C(O)c4c(O)cccc4[C@@](C)(O)[C@H]3C[C@@H]12,–,inactive

# Assay: qHTS Screen of the MIPE 4.0 Collection Against Ewings Sarcoma (TC71) (AID 1259253); also: nearly all actives have a fitted effect of over 40% in size; also: potency is read from the fitted curve at half-maximal effect;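 as to viability (% of DMSO): 100% = DMSO-treated cells and 0% = medium-only wells without cells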
# Details: TC71 Ewing sarcoma viability, CellTiter-Glo, 48 h; series mostly up to 45.8 µM; viability (% of DMSO): at the top concentration
# Summary of the method: (§1)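 Compound titrations go onto adherent log-phase cells 4 h after seeding, incubate 48 h at 37C, then CellTiter-Glo luminescence reports viability relative to DMSO and cell-free controls.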
SMILES,Potency,viability (% of DMSO) [%]
C[C@@H]1[C@@H](C(=O)C[C@H]2O[C@@H]3O[C@]4(C)CC[C@@H]5[C@H](C)CC[C@@H]([C@H]2C)[C@@]35OO4)O[C@@H]2O[C@]3(C)CC[C@H]4[C@H](C)CC[C@@H]1[C@@]24OO3,4.69 µM (active),–
CN1CCN(C(=O)O[C@H]2c3nccnc3C(=O)N2c2ccc(Cl)cn2)CC1,–,102
C[C@@H]1[C@@H](CC(C[C@H]2O[C@@H]3O[C@]4(C)CC[C@@H]5[C@H](C)CC[C@@H]([C@H]2C)[C@@]35OO4)C[S+](=O)([O-])c2ccc(COC(=O)N(C)C)cc2)O[C@@H]2O[C@]3(C)CC[C@H]4[C@H](C)CC[C@@H]1[C@@]24OO3 (some centres not stated),0.332 µM (active),–
Cc1sc2c(c1C)C(c1ccc(Cl)cc1)=N[C@@H](CC(=O)OC(C)(C)C)c1nnc(C)n1-2,1.48 µM (active),–
CN(C)CCN(C)CCc1ccc(Cl)c(Cl)c1,–,109
CCCC(C)(COC(N)=O)COC(=O)NC(C)C (configuration not stated),–,124
CN(C)[C@@H]1C(=O)C(C(N)=O)=C(O)[C@@]2(O)C(=O)C3=C(O)c4c(O)cccc4[C@@](C)(O)[C@H]3C[C@@H]12,3.72 µM (active),–

# Assay: qHTS Screen of the MIPE 4.0 Collection Against Ewings Sarcoma (TC32) (AID 1259256); also: nearly all actives have a fitted effect of over 45% in size; also: potency is read from the fitted curve at half-maximal effect;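 as to viability (percent of control): 100% = DMSO-treated cells and 0% = medium-only wells without cells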
# Details: TC32 Ewing sarcoma viability, CellTiter-Glo, 48 h; series mostly up to 45.8 µM; viability (percent of control): at the top concentration
# Summary of the method: as §1
SMILES,Potency,viability (percent of control) [%]
C[C@@H]1[C@@H](C(=O)C[C@H]2O[C@@H]3O[C@]4(C)CC[C@@H]5[C@H](C)CC[C@@H]([C@H]2C)[C@@]35OO4)O[C@@H]2O[C@]3(C)CC[C@H]4[C@H](C)CC[C@@H]1[C@@]24OO3,20.9 µM (active),–
Cn1c(CCCC(=O)O)nc2cc(N(CCCl)CCCl)ccc21,–,107
CN1CCN(C(=O)O[C@H]2c3nccnc3C(=O)N2c2ccc(Cl)cn2)CC1,–,109
C[C@@H]1[C@@H](CC(C[C@H]2O[C@@H]3O[C@]4(C)CC[C@@H]5[C@H](C)CC[C@@H]([C@H]2C)[C@@]35OO4)C[S+](=O)([O-])c2ccc(COC(=O)N(C)C)cc2)O[C@@H]2O[C@]3(C)CC[C@H]4[C@H](C)CC[C@@H]1[C@@]24OO3 (some centres not stated),0.469 µM (active),–
Cc1sc2c(c1C)C(c1ccc(Cl)cc1)=N[C@@H](CC(=O)OC(C)(C)C)c1nnc(C)n1-2,1.32 µM (active),–
CN(C)CCN(C)CCc1ccc(Cl)c(Cl)c1,–,106
CCCC(C)(COC(N)=O)COC(=O)NC(C)C (configuration not stated),–,113
CN(C)[C@@H]1C(=O)C(C(N)=O)=C(O)[C@@]2(O)C(=O)C3=C(O)c4c(O)cccc4[C@@](C)(O)[C@H]3C[C@@H]12,6.62 µM (active),–

# Assay: qHTS assay to identify small molecule inhibitors of chordoma cells - UCH-1 (AID 1259355); also: % is scaled to controls: 0 for no effect and ±100 for the full control effect; nearly all actives have a fitted effect of over 55% in size
# Details: UCH-1 chordoma viability, CellTiter-Glo, 48 h, combination; series mostly up to 46.1 µM; activity, negative = inhibition: at the top concentration
# Summary of the method: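 A 48hr growth-inhibition format: each drug tested at 15 concentrations together with added auranofin, camptothecin, doxorubicin, rubitecan and topotecan, with cell viability quantified as CellTiter-Glo luminescence.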
row,SMILES,"activity, negative = inhibition"
1,CC(C)CC(N(C)C)C1(c2ccc(Cl)cc2)CCC1 (configuration not stated),-9.65%
2,Cn1c(CCCC(=O)O)nc2cc(N(CCCl)CCCl)ccc21,-3.95%
3,C=C1C[C@@H]2[C@H](CC[C@]3(C)C(=O)CC[C@@H]23)[C@@]2(C)C=CC(=O)C=C12,-28.9%
4,CN1CCN(C(=O)O[C@H]2c3nccnc3C(=O)N2c2ccc(Cl)cn2)CC1,-1.07%
5,CCC(C(N)=O)N1CCCC1=O (configuration not stated),-13.1%
6,CCN(C(C)=O)c1cccc(-c2ccnc3c(C#N)cnn23)c1,-0.955%
7,NCC1(CC(=O)O)CCCCC1,0.896% [at 20.6 µM]
8,CCCC(C)(COC(N)=O)COC(=O)NC(C)C (configuration not stated),-9.65%
9,CN(C)[C@@H]1C(=O)C(C(N)=O)=C(O)[C@@]2(O)C(=O)C3=C(O)c4c(O)cccc4[C@@](C)(O)[C@H]3C[C@@H]12,-13.1% [at 20.6 µM]
